From PubChem BioAssay AID588489 (Sanford-Burnham Center for Chemical Genomics, 2011)
The whole screen tested about 360,000 compounds, of which about 1,300 (0.36%) were called active. Only a selection was taken, and actives are over-represented in it overall. Values without a mark were called inactive. Rule as the data show it: active = inhibition above about 35% (passing the limit was not always enough); inactive = the rest.

What follows are compounds tested against Polyadenylate-binding protein 1 (Homo sapiens) (UniProt P11940) (assay: inhibitors of PABP1 MLLE–PAM2 peptide binding, primary screen, biochemical, fluorescence polarization, FITC-PAM2, GST-MLLE (AID 588489;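 also: plate controls were DMSO wells with GST-MLLE for no effect and wells lacking GST-MLLE protein for full effect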)). Conditions: at 20 µM, stronger effect = higher value.
Chain of Polyadenylate-binding protein 1 (Homo sapiens) (P11940 whole entry, looked up): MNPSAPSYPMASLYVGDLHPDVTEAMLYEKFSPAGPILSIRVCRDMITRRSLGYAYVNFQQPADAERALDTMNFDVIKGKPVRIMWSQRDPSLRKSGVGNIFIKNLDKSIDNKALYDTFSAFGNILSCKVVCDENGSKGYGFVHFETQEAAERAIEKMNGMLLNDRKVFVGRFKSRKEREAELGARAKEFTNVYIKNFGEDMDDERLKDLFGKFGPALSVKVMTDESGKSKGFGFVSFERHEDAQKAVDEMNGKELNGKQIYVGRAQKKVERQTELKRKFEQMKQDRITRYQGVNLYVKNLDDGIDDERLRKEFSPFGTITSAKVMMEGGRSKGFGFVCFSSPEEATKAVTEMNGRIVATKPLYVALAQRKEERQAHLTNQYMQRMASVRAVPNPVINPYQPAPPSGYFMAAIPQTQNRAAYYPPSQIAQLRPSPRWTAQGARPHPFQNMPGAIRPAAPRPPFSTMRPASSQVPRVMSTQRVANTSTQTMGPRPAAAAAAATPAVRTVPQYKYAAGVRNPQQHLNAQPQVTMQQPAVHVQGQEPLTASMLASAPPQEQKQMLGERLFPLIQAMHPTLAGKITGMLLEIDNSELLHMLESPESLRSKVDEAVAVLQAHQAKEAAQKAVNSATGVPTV

SMILES | inhibition
O=C(c1ccc(N2CCOCC2)c([N+](=O)[O-])c1)N1CCN(S(=O)(=O)c2cccs2)CC1 | -8.8%
Cn1cnnc1SCc1nnc(-c2ccccc2Br)o1 | -6.49%
Cc1ccccc1NC(=O)CSC(=O)c1ccccc1 | 44.4% (active)
O=C(O)C1CCCN1c1nc(Cl)ccc1[N+](=O)[O-] (configuration not stated) | 51.9% (active)
O=C(NCc1cc(F)cc(C(F)(F)F)c1)C1CCC(=O)N(C2CCCC2)C1 (configuration not stated) | 2.19%
O=C(Cn1cnc2c(OCc3ccccc3)ncnc21)NCc1nc2ccccc2[nH]1 | 6.52%
O=C1c2ccccc2C(=O)N1CCc1nn[nH]n1 | -10.4%
CCCCOC(=O)CNc1nnc(SCC(=O)OCC)[nH]c1=O | 38.4% (active)
CC(C)CNC(=O)C1(C)CCCN1C(=O)CSc1ccccc1 (configuration not stated) | 10.8%
COc1ccccc1/C=C1\SC(=O)N(CCC(=O)N(C)C2CCS(=O)(=O)C2)C1=O (configuration not stated) | 15.8%
CCOCc1nnc(NC(=O)CCC2CCCCC2)s1 | -2.53%
O=C(NCCC(=O)N1O[C@@H]2C=C[C@H]1C2)OCC1c2ccccc2-c2ccccc21 | -4.15%
CCc1c(Nc2ccccc2C)nc(N)[nH]c1=O | -2.64%
CS(=O)(=O)N(CC(=O)N/N=C/c1ccccn1)c1ccc(Oc2ccccc2)cc1 | 1.62%
Cc1nc([N+](=O)[O-])nn1C12CC3CC(CC(Br)(C3)C1)C2 | 39.5% (active)
CCN(CC)C(=O)COc1coc(CN2CCN(Cc3ccccc3)CC2)cc1=O | 9.67%
CC1CN(C(=O)c2ccc3c(c2)OCO3)OC(c2ccccc2)O1 (configuration not stated) | 0.75%
COC(=O)C1=C(Nc2ccc(C)cc2)C=C(C)C(C(=O)OC)C1c1ccc(F)cc1 (configuration not stated) | -12%
COC(=O)c1c(C)oc2ccc(N(C(=O)Oc3ccccc3)S(=O)(=O)c3ccccc3)cc12 | 9.28%
COC(=O)N/N=C/c1ccc(-c2ccc(Cl)c(Cl)c2)o1 | 15.1%
NS(=O)(=O)c1ccc(CCNC(=O)c2ccc([N+](=O)[O-])cc2[N+](=O)[O-])cc1 | 5.05%

SMILES | inhibition
COc1ccccc1C(=O)NC(=S)Nc1ccccc1N1CCCCC1 | 14.7%
O=C(c1ccc(Cn2cc([N+](=O)[O-])cn2)o1)N1CCCC1 | -7%
COc1ccc(S(=O)(=O)N2CCSCC2)cc1 | 2.01%
C[C@@H]1NS(=O)(=O)c2cc(Cl)ccc2O[C@@H]1c1ccccc1 | -9.19%
O=C1N=C2SCCN2/C1=C\c1c(Cl)cccc1Cl | 38.4% (active)
CCOC(=O)N1CCN(C(c2cccnc2)c2ccc3cccnc3c2O)CC1 (configuration not stated) | 37.9% (active)
O=C1CCCC(O)=C1N=Nc1ccc(S(=O)(=O)N2CCOCC2)cc1 | 8.62%
CC1=NOC(=O)/C1=C\c1ccccc1 | 25.2%
O=C(NCCC1CCCCN1S(=O)(=O)c1ccccc1)C(=O)NCC1CCCO1 (configuration not stated) | 1.52%
Cc1ccc(C)c(OCCC(=O)Nc2cccc(S(=O)(=O)N3CCCC3)c2)c1 | 10.9%
CCc1cc2cc(OC)ccc2nc1SCC(=O)Nc1cc(OC)c(OC)cc1C(=O)O | 19.2%
COC(=O)c1ccc(CNC(=O)c2ccc(S(=O)(=O)N3CCCCCC3)cc2)cc1 | -6.55%
COc1ccc(C(CNCC(=O)Nc2ccccc2F)N(C)C)cc1 (configuration not stated) | 4.22%
Cc1cccc(NC(=O)CSC(N)=O)c1C | 38.8% (active)
COc1ccc(C)cc1NC(=S)N1CCOCC1 | -27.2%
C=CC1=C(C(=O)O)N2C(=O)[C@@H](NC(=O)/C(=N/OCC(=O)O)c3csc(N)n3)[C@H]2SC1 | 30.8%
Cc1cc([N+](=O)[O-])nn1CCCC(=O)Nc1cccnc1Cl | 2.45%
OC(c1ccc(Cl)cc1)C(CN1CCOCC1)c1ccccc1 (configuration not stated) | -5.53%
Cc1cc(C)c2c(-n3cccc3)c(C(=O)NNS(=O)(=O)c3ccc(F)cc3)sc2n1 | -3.3%
O=S(=O)(NCc1ccccn1)c1ccc(Br)s1 | -6.68%
COc1cc(C(=S)N2CCOCC2)ccc1O | 38.4% (active)

SMILES | inhibition
CCOC(=O)C1CCCCN1Cc1ccc(OC)c(OC)c1OC (configuration not stated) | 0.49%
O=C1NCCn2nc3ccccc3c21 | 0.33%
CCOC(=O)c1cc2sccc2n1Cc1ccc(C#N)cc1 | -2.73%
CCOC(=O)CSc1nc(C)c(Oc2ccc(Cl)cc2Cl)c(=O)[nH]1 | -8.63%
O=C(c1ccc(F)cc1)n1c(=S)nc2ccccn21 | 39% (active)
O=C(C(Cl)Cl)N1CCN(c2ccccn2)CC1 | -10.9%
Cc1ccc(NC(=S)Nc2ccc(F)cc2)cc1 | 37.8% (active)
CCOc1ccccc1N1C(=O)CC(Sc2nccc(C)n2)C1=O (configuration not stated) | 20.7%
O=C(NC1(C(F)(F)F)N=C2SCCN2C1=O)c1ccco1 (configuration not stated) | 35.9%
CN(C)CCCNC(=S)N1CCN(c2nc(-c3ccccc3)cs2)CC1 | -128%
Cc1cc(C)cc(C(=O)N2CCN=C2SCc2ccc([N+](=O)[O-])cc2)c1 | 34.7%
CC(=O)Nc1ccc(S(=O)(=O)N2CCN(c3ccc([N+](=O)[O-])c(NCCN4CCOCC4)c3)CC2)cc1 | -9.63%
Cc1cccc(CC(=O)N2CCN=C2SCc2ccc([N+](=O)[O-])cc2)c1 | 40.2% (active)
O=C(CN1CCOCC1)Nc1c(-c2ccccc2)c2cc(Br)ccc2[nH]c1=O | 7.03%
O=C(CSc1nnnn1-c1ccccc1)NCc1ccco1 | -13.1%
Fc1ccccc1CNC(=S)Nc1ccc(Cl)cc1 | -18.2%
Cc1cc(C(F)F)n2nc(C(=O)Nc3ccc(S(=O)(=O)NC45CC6CC(CC(C6)C4)C5)cc3)nc2n1 | 0.98%
CCc1ccc2c(c1)C1(NN=C(c3ccccc3)S1)C(=O)N2 (configuration not stated) | 45.2% (active)
Cc1ccnc(SC2CC(=O)N(c3ccccc3)C2=O)n1 (configuration not stated) | 38.2% (active)
COc1ccccc1-n1c(SCC(=O)Nc2ccc(Cl)cc2)nc(O)c(Cc2ccccc2)c1=O | 18.6%
